Screening results (PubChem BioAssay)
A selection: hits, their analogues and other compounds. The true share with any hit is near 1.2%.
RGS16-Gao HTS – RGS16-Galphao interaction regulator (human). O15492+P09471. bead-based flow cytometry RGS16-Galphao binding, fluorescence; actives lie on both sides. binding response (% of control), % at 10 µM. actives 0.38% (n = 220,000). AID 1441;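 also: Galphao activated by GDP with aluminum fluoride before binding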
Target sequence (O15492 whole entry, looked up): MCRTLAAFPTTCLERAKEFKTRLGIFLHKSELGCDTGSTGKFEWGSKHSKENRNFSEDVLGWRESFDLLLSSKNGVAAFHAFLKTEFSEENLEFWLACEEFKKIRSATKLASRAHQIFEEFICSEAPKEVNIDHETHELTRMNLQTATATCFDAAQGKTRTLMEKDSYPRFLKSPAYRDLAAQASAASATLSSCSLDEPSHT
Target sequence (P09471 whole entry, looked up): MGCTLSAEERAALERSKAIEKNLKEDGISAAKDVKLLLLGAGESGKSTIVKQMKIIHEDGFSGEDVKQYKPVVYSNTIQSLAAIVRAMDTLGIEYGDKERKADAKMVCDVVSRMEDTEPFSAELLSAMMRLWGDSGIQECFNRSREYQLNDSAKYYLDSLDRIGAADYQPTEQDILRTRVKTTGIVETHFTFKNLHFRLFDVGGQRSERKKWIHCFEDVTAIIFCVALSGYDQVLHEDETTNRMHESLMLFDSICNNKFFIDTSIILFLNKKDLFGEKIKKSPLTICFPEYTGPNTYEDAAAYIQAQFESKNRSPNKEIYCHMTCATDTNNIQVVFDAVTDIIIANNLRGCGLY
RGS8-Gao reg – regulators of human RGS8-Galphao interaction. P09471. multiplexed bead flow cytometry, RGS8-Galphao binding; actives lie on both sides. response (percent of control binding), % at 10 µM. actives 0.34% (n = 220,000). AID 1423; in the data active = response below about 60% or above about 140%; inactive = in between;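 also: Galphao activated as the GDP aluminium fluoride complex binding bead-coupled RGS8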
Target sequence (P09471 whole entry, looked up): as above
GSH fluor – compound fluoresces at 488/530 nm on GSH beads. GSH beads flow cytometry, compound fluorescence 488/530 nm; stronger effect = higher value. fluorescence (KMESF) at 10 µM. actives 0.25% (n = 190,000). AID 1776; in the data active = fluorescence above about 89;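 also: glutathione beads carrying GST-tagged Bcl family fusion proteins plus one bare bead set; values are compound well signal with DMSO vehicle wells as background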
RGS4-Gao reg – modulates binding of RGS4 to human Galphao | actives 0.33% (n = 220,000) | AID 1415 | Multiplexed bead flow cytometry; actives lie on both sides | binding response (% of control), % at 10 µM | P09471; in the data active = binding response below about 49% or above about 150%; inactive = in between;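 also: fluorescent Galphao activated with aluminum fluoride binding bead-coupled RGS4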
RGS7-Gao reg – human RGS7-Galphao interaction regulation; Multiplexed bead flow cytometry, RGS7-Galphao binding; actives lie on both sides; binding response (% of control), % at 10 µM; actives 0.35% (n = 220,000); in the data active = binding response below about 49% or above about 150%; inconclusive = no clear call, values can overlap the other calls; inactive = in between;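 also: fluorescent Galphao held in activated GDP-AlF4 state binding bead-coupled RGS7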
Avidin bead fluor – avidin bead compound fluorescence profile; Avidin beads, compound fluorescence 488/530 nm, flow cytometry; stronger effect = higher value; fluorescence (KMESF) at 10 µM; actives 0.38% (n = 220,000); in the data active = fluorescence above about 47
RGS4-Gao HTS – RGS4-Galphao interaction regulator (human). shares compounds with RGS16-Gao HTS. multiplexed bead flow cytometry, RGS–Galpha-o binding. RGS4–Galpha-o binding response, % at 10 µM. actives 99% (n = 1,600). AID 1504;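 also: fluorescently labeled Galpha-o bound to GDP with aluminium fluoride binding biotinylated RGS beads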
Avidin counter – interferes with biotinylated probe binding to avidin beads. streptavidin beads, fluorescein-biotin binding, flow cytometry. shares compounds with RGS16-Gao HTS. inhibition, % at 10 µM. 1,700 tested, under 10 active. AID 1783;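 active = inhibition above 50%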;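 also: median green fluorescence of gated singlet beads compared with DMSO control wells; 0% = DMSO wells and 100% = complete loss of bead fluorescence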
RGS8-Gao confirm – RGS8-Galphao interaction regulation, single point confirmation; shares compounds with RGS16-Gao HTS; bead-based flow cytometry RGS8-Galphao binding, fluorescence; actives lie on both sides; binding response (% of control), % at 10 µM; actives 3% (n = 1,700); AID 1836; in the data active = binding response below about 72% or above about 130%; inactive = in between;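 also: Galphao activated as GDP AlF4 complex before binding bead RGS8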
RGS7-Gao confirm – RGS7-Galphao interaction regulation, single point confirmation; bead-based flow cytometry RGS7-Galphao binding; actives lie on both sides; shares compounds with RGS16-Gao HTS; actives 7.8% (n = 1,700); AID 1837; response (percent of control binding), % at 10 µM; in the data active = response below about 75% or above about 130%; inactive = in between;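 also: fluorescent Galphao activated with GDP and aluminum fluoride binding bead-coupled RGS7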
RGS16-Gao single – RGS16-Galphao interaction regulation, single point confirmation | shares compounds with RGS16-Gao HTS | bead-based flow cytometry, RGS16-Galphao binding; actives lie on both sides | response (% of control binding), % at 10 µM | actives 4% (n = 1,700); in the data active = response below about 74% or above about 130%; inactive = in between;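 also: Galphao activated as the GDP aluminium fluoride complex binding bead-coupled RGS16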
RGS4-Gao confirm – confirmation of regulators of human RGS4-Galphao interaction; shares compounds with RGS16-Gao HTS; RGS4-Galphao binding, multiplexed bead flow cytometry; actives lie on both sides; binding response (% of control), % at 10 µM; actives 4% (n = 1,700); in the data active = binding response below about 74% or above about 130%; inactive = in between
RGS19-Gao single – RGS19-Galphao interaction regulation, single point confirmation; shares compounds with RGS16-Gao HTS; bead-based flow cytometry RGS19-Galphao binding; actives lie on both sides; response (percent of control binding), % at 10 µM; actives 5% (n = 1,700); in the data active = response below about 50% or above about 160%; inactive = in between;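 also: 100% = no compound control and 0% = blank background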
* marks the source's active call; other numbers are inactive results; ? = inconclusive; nt = no result shown; [ ] = remark or other dose. Unless noted, no rule for the calls is given here.

SMILES | RGS16-Gao HTS | RGS8-Gao reg | GSH fluor | RGS4-Gao reg | RGS7-Gao reg | Avidin bead fluor | Avidin counter | RGS8-Gao confirm | RGS7-Gao confirm | RGS16-Gao single | RGS4-Gao confirm | RGS19-Gao single | others
Cc1nc2c(cnn2-c2ccc(Cl)cc2)c(=O)n1-c1ccc(N2CCC(C)CC2)cc1 | 178 | 109 | 21 | 150*[activator] | 171*[activator] | 18 | -1 | 105 | 108 | 110 | 104 | 122
Cc1onc(-c2c(Cl)cccc2Cl)c1C(=O)c1ccccc1 | 104 | 106 | nt | 106 | ? | 3 | nt | nt | nt | nt | nt | nt
CC(C)=NNC1=NC(C)(C)Cc2ccccc21 | 102 | 103 | nt | 93 | ? | 5 | nt | nt | nt | nt | nt | nt
COc1ccc(OC)c(/C(O)=C/C(=O)C(=O)Nc2cc(C)cc(C)c2)c1 | 101 | 100 | 35 | 97 | 97 | 15 | nt | nt | nt | nt | nt | nt
CCN(CC)CCNc1ccc2nnc(CCNS(=O)(=O)c3ccc(C)cc3)n2n1 | 11* | 15* | 9 | 20* | 16* | 3 | 0 | 100 | 67* | 91 | 77 | 106
O=C(Cn1c2[n+](c3ccc(C(F)(F)F)cc31)CCCCC2)Nc1ccccc1 | 106 | 101 | 9 | 105 | 104 | 9 | nt | nt | nt | nt | nt | nt
O=C1c2ccccc2C(=O)N1CCCCN(C(=O)c1ccc([N+](=O)[O-])cc1)c1ccc(Cl)cc1 | 92 | 98 | 25 | 93 | 94 | 11 | nt | nt | nt | nt | nt | nt
COc1cc(N(C(=O)Cc2cccs2)C(C(=O)NC2CCCCC2)c2cccc(OC)c2OC)ccc1-n1cnnn1 (configuration not stated) | 24* | 82 | 10 | 92 | 88 | 6 | 0 | 101 | 105 | 100 | 101 | 98 | RGS4-Gao HTS=92*
O=C(Oc1ccc(Br)cc1)c1cncc(Br)c1 | 170 | 110 | 36 | 171*[activator] | 159*[activator] | 89* | 0 | 103 | 112 | 105 | 106 | 102
CCC(Oc1ccccc1)C(=O)N(Cc1ccccc1)c1ccccn1 (configuration not stated) | 100 | 97 | 24 | 93 | 90 | 10 | nt | nt | nt | nt | nt | nt
COCC(=O)N(C)C1(c2nnnn2CCOC(=O)Nc2ccc(Cl)cc2)CCCCC1 | 103 | 104 | 12 | 99 | ? | 10 | nt | nt | nt | nt | nt | nt
Cc1ccsc1/C=N/n1c(-c2cc(-c3ccccc3)n[nH]2)n[nH]c1=S | 102 | 101 | nt | 100 | ? | 9 | nt | nt | nt | nt | nt | nt
O=C(NCc1ccc2c(c1)OCO2)c1ccc2c(c1)OCO2 | 105 | 100 | nt | 105 | ? | 23 | nt | nt | nt | nt | nt | nt
S=C(Nc1ccc2c(c1)OCCO2)Nc1ccc2c(c1)OCO2 | 99 | 97 | 27 | 90 | 93 | 9 | nt | nt | nt | nt | nt | nt
CC(=O)NC(Cc1c[nH]c2ccccc12)C(=O)OCC(=O)Nc1cc(C)on1 (configuration not stated) | 29 | 21* | 15 | 72 | 112 | 227* | 0 | 106 | 105 | 111 | 108 | 111 | RGS4-Gao HTS=72*
Cc1ccc(NC(=O)c2ccc(OCc3c(C)noc3C)cc2)cc1 | 27 | 53* | nt | 23* | ? | 1 | 0 | 101 | 106 | 106 | 106 | 104
Cc1cc(NC(=O)C(=O)c2cn(C)c3ccccc23)no1 | 106 | 104 | 14 | 110 | 165*[activator] | 62* | -1 | 109 | 102 | 108 | 105 | 101 | RGS4-Gao HTS=110*
N=C1S/C(=C\c2cccc3ccccc23)C(=O)N1c1ccc(F)cc1 | 101 | 101 | 8 | 100 | 99 | 10 | nt | nt | nt | nt | nt | nt
O=[N+]([O-])c1ccc(Sc2cccc[n+]2[O-])c2nonc12 | 3.0* | 36* | nt | 84 | ? | 4 | -2 | 52* | 81 | 26* | 77 | 21* | RGS4-Gao HTS=84*
O=C(O)/C=C/c1cn(Cc2ccccc2)nc1-c1ccc(Cl)cc1 | 102 | 103 | 71 | 103 | 101 | 13 | nt | nt | nt | nt | nt | nt
CCOC(=O)C1=C(C)NC(C)=C(C(=O)OCC)C1C(=O)OCC(=O)N(CC)C1CCS(=O)(=O)C1 (configuration not stated) | 104 | 99 | 10 | 101 | 103 | 12 | nt | nt | nt | nt | nt | nt
CCc1cc(=O)oc2c(C)c(OCC(=O)N3CCCc4ccccc43)ccc12 | 565 | 159*[activator] | 41 | 133 | 118 | 6 | -1 | 99 | 98 | 97 | 100 | 103 | RGS4-Gao HTS=133*
Cc1ccc(C(CCN(Cc2ccccc2)C(=O)c2ccco2)c2ccco2)cc1 (configuration not stated) | 103 | 101 | 6 | 96 | 96 | 11 | nt | nt | nt | nt | nt | nt
C=CCOc1cccc(CNc2cccc(C(=O)O)c2)c1 | 97 | 98 | nt | 96 | ? | 4 | nt | nt | nt | nt | nt | nt
Cc1ccc(NC(=S)NNC(=O)CSc2nc3ccccc3c(=O)n2-c2ccc(C)cc2)cc1 | 98 | 99 | 13 | 97 | 96 | 10 | nt | nt | nt | nt | nt | nt
COc1cccc(Nc2nnc(SCN3C(=O)c4ccccc4C3=O)s2)c1 | 551 | 153*[activator] | 13 | 122 | 130 | 12 | 1 | 103 | 101 | 100 | 102 | 106 | RGS4-Gao HTS=122*
O=C(COC(=O)c1ccncc1)NCc1ccccc1 | 101 | 100 | 27 | 99 | 99 | 16 | nt | nt | nt | nt | nt | nt
COc1ccccc1/C=c1\sc2nc(-c3ccco3)nn2c1=O | nt | nt | 11 | nt | nt | nt | 2 | 97 | 89 | 94 | 92 | 83
O=C(O)CCSc1nnc(SCC(=O)NCC(F)(F)F)s1 | 8.8* | 72 | 4 | 93 | 85 | 5 | -2 | 103 | 106 | 102 | 103 | 101 | RGS4-Gao HTS=93*
CC(=O)Oc1ccc(C2OC(=O)c3ccccc3N2C(C)=O)cc1 (configuration not stated) | nt | 106 | 40 | nt | nt | nt | 0 | 98 | 97 | 96 | 98 | 100
